Laboratory results as given in PubChem BioAssay AID651820 (National Center for Advancing Translational Sciences (NCATS), 2012).
Hit rate of the full screen: of about 340,000 compounds, about 12,000 (3.5%) were called active. A call without a number means that no potency is given here. Inconclusive results (about 18%) are left out. Only a selection was taken, and actives are over-represented in it overall. A number with no mark means an inactive call. Calls follow the shape of the dose curve; as a rule, active = well fitted inhibition curve with a large enough effect; inconclusive = small, poorly fitted or top-dose-only effect, or another doubt; inactive = no such curve, though single readings can be large or run the other way.

assay: qHTS Assay for Inhibitors of Hepatitis C Virus (HCV); conditions: Huh7.5.1 HCVcc-Cre infection, luciferase reporter, 44 h; series mostly up to 41.8 µM
Description: Hepatitis C virus (HCV) infects about 200 million people in the world. Many infected people progress to chronic liver disease including cirrhosis with a risk of developing liver cancer. To date, there is no effective vaccine for hepatitis C. Current therapy based on interferon is only effective in about half of the patients and is associated with significant adverse effects. The fraction of people with HCV who can complete a successful treatment is estimated to be no more than 10 percent. Recent development of direct-acting antivirals against HCV, such as protease and polymerase inhibitors, is promising but still requires combination with peginterferon and ribavirin for maximal efficacy. In addition, these agents are associated with high rate of resistance and many have significant side effects. Due to the lack of a culture system for infectious HCV, the search for new HCV drugs has been greatly hampered. […] High-throughput screening (HTS) with an infectious HCV system would cover the complete spectrum of potentially druggable targets in all stages of HCV lifecycle, and would have more biological relevance than other cell-based assays. Moreover, targeting several key processes in the viral life cycle may not only increase antiviral efficacy; more importantly, it may also reduce the capacity of the virus to develop resistance to the compound. The goal of this project is to identify novel HCV inhibitors as new therapies for hepatitis C, using a highly sensitive and specific assay platform which is based on a HCV infectious cell culture system established in the laboratory and adapted for high-throughput HCV drug screen. NIH Chemical Genomics Center [NCGC] NIH Molecular Libraries Probe Centers Network [MLPCN] MLPCN Grant: MH095511 Assay Submitter (PI): Jake Liang, NIDDK
The assay will start with plating 1,000 cells/well in 3 µL volume and culture for 4 h. Then 23 nL of compounds from the library collection will be added to each well, followed by adding 2.5 µL of HCVcc-Cre virus (~ 0.5 moi) and further cultured for 44 h before the luciferase assay. A volume of 4.5 µL luciferase substrates will be added to each well and the plates will be incubated at room temperature for 15 min. and then read for 15 sec. for the luciferase activity

SMILES | Potency | activity change, negative = inhibition
Cc1cc(C)cc(NC(=O)C2CCCN(S(=O)(=O)c3ccc4[nH]c(=O)ccc4c3)C2)c1 (centres undefined) | inactive | 
Cc1ccc(-c2nc3c(cnn3-c3ccccc3)c(=O)o2)cc1 | inactive | 
Cc1cc(Nc2ccccc2)n(CCC#N)n1 | inactive | 
O=C1CC2(CCCC2)C(=O)N1CN1CCN(S(=O)(=O)c2ccc(F)cc2F)CC1 | inactive | 
Cc1nnc(NC(=O)Nc2ccc(Cl)c(Cl)c2)s1 | 14.1 µM (active) | 
COCCOC(=O)C1=C(C)N=c2s/c(=C\c3cccs3)c(=O)n2C1c1cccs1 (centres undefined) | inactive | 
CC(=O)CSc1nc(CCc2ccccc2)c(C#N)c(=O)[nH]1 | inactive | 
Cc1cccc(NC(=O)Nc2ccc(OCc3ccccc3)cc2)n1 | inactive | 
CCOc1ccc(C(C)NC(=O)CN2C(=O)NC3(CCCCC3)C2=O)cc1OCC (centres undefined) | inactive | 
O=C(/C=C/c1ccccc1[N+](=O)[O-])OC1CCCCC1=O (centres undefined) | inactive | 
COCCOC(=O)c1[nH]c2c(c1C)C(=O)CC(c1ccc(OC)cc1)C2 (centres undefined) | inactive | 
O=C(CNCc1cccs1)Nc1cc(S(=O)(=O)N2CCCC2)ccc1Cl | 10 µM (active) | 
Cc1ccccc1SCC(=O)OCC(=O)N1CC(=O)Nc2ccccc21 | inactive | 
CCCCNC(=O)C(C)N(CCN(C)C)C(=O)CCCCCN1C(=O)NC(c2ccc(Cl)cc2)C(C(=O)OCc2ccccc2)=C1C (centres undefined) | 11.2 µM (active) | 
Cc1cn(COC/C=C/c2ccccc2)c(=O)[nH]c1=O | inactive | 
CCOc1cc(N2CCOCC2)c(OCC)cc1NC(=O)COc1cccc2cccnc12 | 7.94 µM (active) | 
COc1ccc(C(C(=O)NC2CCCCC2)N(C(=O)c2snc(C(N)=O)c2N)c2ccccc2OC)cc1 (centres undefined) | inactive | 
COc1ccc(-c2cnc(SCCNC(=O)c3ccc4c(c3)OCO4)[nH]2)cc1 |  | 14.4% [at 8.37 µM]
Cc1c(NC(=O)C(C)Oc2cccc(Cl)c2)c(=O)n(-c2ccccc2)n1C (centres undefined) | inactive | 
Cc1c(C(=O)OCC(=O)N(CCC#N)c2ccccc2)oc2c1ccc1ccccc12 | 8.91 µM (active) | 
COc1ccc(-c2nc(CS(=O)(=O)CC(=O)NCc3cccc(Br)c3)c(C)o2)cc1 | inactive | 
Cc1ccc(CSc2nc3[nH]ncc3c(=O)[nH]2)cc1 | inactive | 

SMILES | Potency | activity change, negative = inhibition
CCC(=O)NCc1cc(-c2nn(C)c(=O)c3ccccc23)ccc1OC | inactive | 
CCc1c(Nc2ccccc2C)nc(N)[nH]c1=O | inactive | 
Cc1cccc(NC(=O)Nc2nnc(-c3ccccc3)o2)c1 | inactive | 
O=C1CCCCC1Sc1ccc(Cl)cc1[N+](=O)[O-] (centres undefined) | inactive | 
c1ccc(-c2c[nH]c(-c3ccccc3)c2)cc1 | inactive | 
CN(C)c1ccc(/C=N\S(=O)(=O)c2ccccc2)cc1 | inactive | 
COc1cc(F)c(C2=CC(=O)CC(C)(C)C2)cc1F | inactive | 
CCOc1ccccc1NC(=S)C(=C([O-])c1ccc2c(c1)OCCO2)[n+]1ccc(CC)cc1 | inactive | 
COc1cccc(C(=O)NNC(=O)c2cccc(F)c2)c1 | inactive | 
CCCCn1c(N)c(N(CC(C)C)C(=O)CN(C)S(=O)(=O)c2ccc(F)cc2)c(=O)[nH]c1=O | inactive | 
CCCOc1ccc(C2c3c(oc4cc(C)c(C)cc4c3=O)C(=O)N2CCCN2CCOCC2)cc1 (centres undefined) | inactive | 
Cc1c(O)c(C)c2c(c1O)C(=O)C[C@@H](c1ccccc1)O2 | inactive | 
Fc1ccc2[nH]c3c(N4CCSCC4)ncnc3c2c1 | 6.31 µM (active) | 
CO[C@@H]1[C@@H](OC(N)=O)[C@@H](O)C(Oc2ccc3c(O)c(NC(=O)c4ccc(O)c(CC=C(C)C)c4)c(=O)oc3c2C)OC1(C)C (some centres undefined) | inactive | 
O=C(Nc1cccc(NC(=O)c2cccc(F)c2)c1)c1ccccc1 | inactive | 
CCOc1ccc(NC(=O)CN(C)C(=O)Cc2sc(C)nc2-c2ccc(F)cc2)cc1OCC | inactive | 
CN(c1cccc(NC(=O)c2ccc(CN3CCc4ccccc4C3)cc2)c1)S(C)(=O)=O | 11.2 µM (active) | 
Cc1[nH]c(=O)c(C(=O)/C=C/c2ccccc2)c2c1CCCC2 | 14.1 µM (active) | 
COc1ccc(/C=N/Nc2nc3ccccc3o2)cc1OC | inactive | 
CCCOc1ccc(N/C=C/C(=O)C(C)(C)C)cc1 | inactive | 
CC1(C)Cc2ccccc2/C(=C/C(=O)c2ccccc2)N1 | 14.1 µM (active) | 
CN(C)S(=O)(=O)c1ccc(Oc2ccc(S(=O)(=O)N(C)C)cc2)cc1 | 11.2 µM (active) | 

SMILES | Potency | activity change, negative = inhibition
CCOc1cc(N2CCOCC2)c(OCC)cc1NC(=O)COC(=O)[C@H](Cc1c[nH]c2ccccc12)NC(C)=O | inactive | 
CCOC(=O)c1ccc(-n2c(C)nc3c(cnn3-c3ccccc3C)c2=O)cc1 | inactive | 
Cc1ccc(-n2ncc3c(=O)n(-c4ccc(C)c(C)c4)c(-c4ccco4)nc32)cc1 | 3.98 µM (active) | 
COc1cc2c(cc1OC)C(c1ccc(C)o1)CC(=O)N2 (centres undefined) | inactive | 
O=C(COC(=O)c1ccccn1)NNC(=O)c1ccc(Br)cc1 | inactive | 
Cc1ccc(NC(=O)C(C)OC(=O)Cc2c[nH]c3ccccc23)cc1S(=O)(=O)N1CCOCC1 (centres undefined) | inactive | 
Cc1ccc(-c2nn(-c3ccc(F)cc3)cc2C(=O)NCC(c2cccs2)N2CCOCC2)cc1 (centres undefined) | inactive | 
O=C1OC(/C=C/c2ccccc2)=NC/1=C/c1ccco1 | inactive | 
CCc1c(Nc2ccccc2Cl)nc(N)[nH]c1=O | inactive | 
OCC[C@H]1C[C@H](O)[C@@H](O)[C@]2(CCc3ccccc3O2)O1 | inactive | 
Cc1cccc(NC(=O)c2cccc(C(F)(F)F)c2)c1 | inactive | 
COc1ccc(OCCCC(=O)OC(C)C(=O)Nc2ccccc2[N+](=O)[O-])cc1 (centres undefined) | inactive | 
CC(C)c1cc(N=O)cc(C(C)C)c1O | inactive | 
CC1=CC(=Cc2sc3ccccc3[n+]2C)C=C(C)O1 | 5.01 µM (active) | 
O=C1C2C3C=CC(C3)C2C(=O)N1c1ncc([N+](=O)[O-])s1 (centres undefined) | inactive | 
CCOC(=O)C1(CCOc2ccccc2)CCN(Cc2cc(OC)c(O)cc2Cl)CC1 | 11.2 µM (active) | 
Cc1ccc(OC(=O)c2cc3ccccc3o2)cc1 | inactive | 
CN(CC(=O)Nc1ccc(N2CCOCC2)cc1)CC(=O)Nc1ccccc1[N+](=O)[O-] | inactive | 
Cc1ccc(C(=O)CCC(=O)N(C)CC(=O)Nc2c(Cl)cccc2Cl)cc1 | inactive | 
CC[C@]12c3[nH]c4ccc(Cl)cc4c3CCN1C(=O)[C@@H](CC(=O)NCCN1CCOCC1)C[C@@H]2C(=O)N1CCN(C(=O)C2CC2)CC1 | inactive | 
